Screening data deposited in PubChem BioAssay by National Center for Advancing Translational Sciences (NCATS).
Most compounds without a hit are left out; they make up all but 19% or so of the library.
Pf growth 96h: P. falciparum growth inhibition at 96 hours. P. falciparum luciferase reporter growth, 96 h. AID 504834. hit rate 6.9% among 320,000. Potency, µM (series often up to 28.7 µM), for inactives: at the top dose activity change, negative = inhibition, most hits filed as inhibitors; further: potency means the concentration at half of the fitted maximal effect; on the % scale 0 is the no-effect control and ±100 the full control effect
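Two-generation exposure (96 h) targets delayed-death phenotype. Reporter parasites carrying integrated firefly luciferase, in red cells at 2% hematocrit and 0.05% parasitemia final, kept at 37 C, 5% CO2; luminescence loss indicates inhibition.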
Cycloheximide cs: counter-screen for Shiga toxin inhibitors: cycloheximide protein synthesis inhibition; cell reporter, cycloheximide protein synthesis inhibition counterscreen; max response, %; hit rate 12% among 300,000; in the data active means max response mostly above about 13%, no sharp cut-off; inactive means mostly below about 14%; further: read at 38.3 µM for the half of the compounds with a filed dose; 0% is about no effect
Shiga inhibitor: Shiga toxin inhibition. Vero cells, Shiga toxin protein synthesis inhibition reporter. inhibition, % at 38.7 µM. hit rate 9.2% among 290,000; in the data active means inhibition mostly above about 28%, no sharp cut-off; inactive means mostly below about 43%; further: 0% is about no effect
Pf growth 48h: P. falciparum growth inhibition at 48 hours (one generation); Potency, µM (titrated, usually from 28.7 µM), inactives show at the highest dose activity change, negative = inhibition, usual class: inhibitors; AID 504832; P. falciparum luciferase growth in erythrocytes, 48 h; hit rate 5.9% among 310,000; further: potency means the concentration at half of the fitted maximal effect; on the % scale 0 is the no-effect control and ±100 the full control effect
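Growth was read as firefly luciferase luminescence after a 48 h, 37 C, 5% CO2 exposure of compounds to reporter-bearing P. falciparum cultures (0.1% parasitemia, 2% hematocrit final) in Albumax-supplemented RPMI 1640.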
SARS PLpro yeast: inhibitors of SARS-CoV papain-like protease in yeast; Potency, µM (series often up to 32.9 µM), for inactives: at the highest dose activity, positive = growth rescue, hits mostly activators; AID 485353; hit rate 0.19% among 330,000; S. cerevisiae expressing SARS-CoV PLpro, growth rescue; calls by dose curve; further: potency means the concentration at half of the fitted maximal effect; 0% is about no effect; nearly all actives have a fitted effect of over 55% in size
AMA1-RON2 inh: AMA1-RON2 (P. falciparum) interaction inhibition | hit rate 0.2% among 360,000 | AlphaScreen AMA1-biotinylated RON2 peptide binding | AID 720542 | Potency, µM (titrated, usually from 58.2 µM), for inactives: at the highest dose activity change, negative = inhibition, most hits filed as inhibitors;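 further: potency means the concentration at half of the fitted maximal effect; 0% = vehicle wells and -100% = peptide control; nearly all actives have a fitted effect of over 45% in size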
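AMA1 (3D7) with his tag at 25 nM final met compounds first, then biotinylated RON2 peptide at 25 nM; detection used donor plus acceptor beads, 10 µg/mL apiece, read by AlphaScreen after 30 min at room temperature.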
* marks the source's active call; other numbers are inactive results; ? = inconclusive; / = no result shown; + = active, no number; [ ] = remark or other dose. Unless noted, the call rests on the fitted dose curve; in most records, active means well fitted curve in the direction sought with a large enough effect; inconclusive means small, poorly fitted or top-dose-only effect, or another doubt; inactive means no such curve, though single readings can be large; an effect the other way counts as inactive or inconclusive.

SMILES	Pf growth 96h	Cycloheximide cs	Shiga inhibitor	Pf growth 48h	SARS PLpro yeast	AMA1-RON2 inh
COc1ccc(C2(c3ccc(OC)cc3)NC(=O)N(CC(=O)Nc3ccccc3C)C2=O)cc1	-8%	-7	-8	31%	0%	4%
COc1cccc(C(=O)NC(Cc2ccccc2)c2ccc3c(c2)OCCCO3)c1 (stereo not drawn)	3.3µM*	2	-3	/	4%	-1%
Cc1nn(C(C)C(=O)NC(C)CCc2ccccc2)c(=O)c2cc3occc3n12 (stereo not drawn)	?	-5	1	-12%	-1%	16%
Cc1ccc(-c2nn(CC(=O)N(C)C)c(=O)c3ccccc23)cc1S(=O)(=O)N(C)C	44%	2	-11	/	3%	-1%
Cc1cccc(Nc2ncc3c(n2)CC(C)CC3=O)c1 (stereo not drawn)	/	33*	112*	335%	-2%	2%
CCCS(=O)(=O)c1cscc1NC(=O)c1c(-c2c(F)cccc2Cl)noc1C	?	-3	-5	?	1%	-23%
O=C(Nc1nc2ccccc2c2nc3ccccc3n12)c1ccc(F)cc1	24%	-6	-5	35%	7%	/
Cc1ccc([C@H]2C[C@H](n3cc(COC(=O)c4ccccc4)nn3)[C@@H](O)CN2C(=O)c2cccs2)cc1	/	/	/	/	/	-10%
Cc1cc(C)c2sc(N(CCCN(C)C)C(=O)c3ccc(S(=O)(=O)N4CCc5ccccc5C4)cc3)nc2c1	?	/	/	?	1%	/
COc1ccc(Nc2c(-c3ccco3)nc3cccc(C)n23)cc1	2.6µM*	-6	18	0%	-8%	-25%
O=C(Nc1ccc2c(c1)OCO2)c1cc(-c2ccc(O)cc2)on1	18%	40*	106*	71%	1%	10%
COc1ccc(NC(=O)c2ccc(Cn3cc(Cl)cn3)cc2)cc1	0%	-5	-4	58%	-1%	11%
Cn1nc(C(C)(C)C)cc1C(=O)N1CCCC(c2cc(C(=O)Nc3ccccc3Cl)no2)C1 (stereo not drawn)	/	/	/	/	/	-6%
Cc1ccc(C2(c3ccccc3)NC(=O)N(CC(=O)NCc3ccccc3)C2=O)cc1C (stereo not drawn)	?	/	/	?	2%	-1%
N#Cc1ccccc1OCC(=O)Nc1ccccc1C(=O)NC1CC1	?	/	/	17%	1%	6%
O=C(Cc1ccccc1)c1ccc(O)cc1O	/	/	/	/	/	-3%
CCCCn1c(N)c(N(CCOC)C(=O)c2ccc(-c3ccc(C(C)=O)cc3)o2)c(=O)[nH]c1=O	?	/	/	?	-1%	11%
CCN(CC)S(=O)(=O)c1ccc(/C=C/C(=O)Nc2cccc(F)c2)cc1	2.9µM*	33*	28	?	11%	13%
CCO/C=C1/C(=O)N(c2ccc(OC)cc2)C(=O)c2ccccc21	18%	9	-6	3%	-3%	5%
CCn1c(COc2ccccc2)nnc1SCC(=O)Nc1ccc(N2CCOCC2)cc1	-1%	1	21	?	-1%	-10%
Cc1cccc(COC[C@H](Cc2ccccc2)N2CCN(C(=O)c3ccc(Cl)c(Cl)c3)CCC2=O)c1	/	/	/	/	/	-4%
COc1ccc(O)c(C(=O)C2c3ccccc3C(=O)N2c2ccc(C)cc2)c1 (stereo not drawn)	1.5µM*	44*	81*	?	-4%	-7%
CCNC(=O)NC(=O)C(C)OC(=O)c1c(C)nn(Cc2ccccc2Cl)c1Cl (stereo not drawn)	12µM*	-3	-6	?	17%	9%
FC(F)(F)c1cccc(C2NCc3ccccc3-n3cccc32)c1 (stereo not drawn)	4.7µM*	-4	3	-21%	-2%	3%
Oc1ccc(N2CCN(c3ccnc4cc(Cl)ccc34)CC2)cc1	2.3µM*	-3	22	3.3µM*	-13%	-18%
SMILES	Pf growth 96h	Cycloheximide cs	Shiga inhibitor	Pf growth 48h	SARS PLpro yeast	AMA1-RON2 inh
O=C(O)c1cccc(NC(=O)c2ccc3c(c2)C(=O)N(C2CCCCC2)C3=O)c1	33%	44*	108*	14%	-6%	-3%
COc1ccc(OC2C(=O)N(Cc3ccc(F)cc3)C2c2cc(OC)c(OC)c(OC)c2)cc1 (stereo not drawn)	25%	7	2	3.7µM*	24%	-7%
O=c1[nH]c(C2CCCN(S(=O)(=O)c3ccccc3)C2)nc2c1nnn2Cc1ccccc1 (stereo not drawn)	-40%	-1	-7	10µM*	0%	-5%
O=C(CSc1ncccc1-c1nc2ccccc2[nH]1)N1CCc2ccccc21	110%	85*	26	0%	-11%	3%
COc1ccc(Br)cc1CNC(=O)CCCc1cn(C)c2ccccc12	12µM*	-3	-9	-7%	-7%	?
CC(C)(C)c1ccc(C(=O)NCCC(=O)N2CCCC2)cc1	150%	40*	96*	143%	8%	0%
Cc1ccc(C)c(CN2CCCN(Cc3cc(C)ccc3C)S2(=O)=O)c1	10%	-1	-6	-6%	0%	-1%
CCC1=C(OC(=O)N(CC)CC)N2C(=O)OC(=NCCc3c[nH]c4ccccc34)[C@]2(Cc2ccccc2)[C@H]2C1=CC[C@H]1C(=O)N(CC(=O)OC)C(=O)[C@H]12	13µM*	-3	-1	5.2µM*	0%	-24%
COc1ccccc1NC(=S)N(Cc1ccco1)Cc1cc2cc(C)ccc2[nH]c1=O	?	-2	12	12µM*	-14%	14%
COc1cc(C(=O)N2CCN(c3cc(Cl)ccc3Cl)CC2)cc(OC)c1OC	?	-7	-14	3%	-8%	8%
OC[C@@H]1CN(CCN2CCOCC2)C[C@H](n2cnc3c(NC4CC4)ncnc32)O1	/	/	/	/	/	-2%
CCOc1ccc(OCCOc2ncnc3ccccc23)cc1	63%	41*	68	18%	2%	-2%
COc1ccccc1N(C)S(=O)(=O)c1ccc(Cl)c(C(=O)Nc2cccc(C)n2)c1	2.3µM*	/	/	2.1µM*	-7%	-10%
COc1cccc(CNC(=O)[C@@H]2CCCN2C(=O)[C@@H]2CCCN2C(=O)c2cccs2)c1	/	/	/	/	/	6%
COc1ccc(OCCCC(=O)OC(C)C(=O)Nc2cccc(C(C)=O)c2)cc1 (stereo not drawn)	53%	15*	-22	7%	2%	?
O=C(NCCN1C(=O)S/C(=C\c2ccccc2F)C1=O)C1CCCN1C(=O)c1cccs1 (stereo not drawn)	?	10	-2	-11%	18%	-4%
CCN(C(=O)/C=C/c1ccc(OC)cc1)C1CCCCC1	?	12*	16	1%	-6%	0%
CCOC(=O)C(O)(c1ccc(NC(=O)NC2CCCCC2)cc1)C(F)(F)F (stereo not drawn)	19%	20*	58	/	-1%	8%
CC(=O)Nc1sc2c(c1C(N)=O)CCCC2	4%	-8	-19	8%	-3%	4%
CCC1(CC)C(=O)NN(c2ccccc2)C1=O	415%	-4	-3	4%	-9%	13%
O=C(Nc1cccnc1)c1cccc(S(=O)(=O)N2CCc3ccccc32)c1	3.3µM*	5	-4	10µM*	0%	14%
